# Screening data (PubChem)
# D1 antagonist: blocks dopamine activation of the human D1 receptor; P21728; 360,000 tested, 3.2% active; activity change, negative = inhibition, % at 10 µM; HEK293 TREx D1 cells, calcium flux, dopamine EC80; hits give low values; in the data active means activity change below about -30%; further: on the % scale 0 is the no-effect control and ±100 the full control effect
#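 After overnight tetracycline induction at 30 C, force-coupled D1 HEK293 cells took up a no-wash calcium dye at room temperature. Compounds were added and monitored 180 s, and the response to EC80 dopamine was then recorded.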
# D1 agonist: agonists of human D1 dopamine receptor; AID 504660; P21728; activation, % at 2 µM; 360,000 tested, 1% active; HEK293 T-REx D1 cells, calcium flux, agonist mode; in the data active means activation above about 30%; further: 0% is about no effect
#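 Agonism was scored from calcium flux recorded over 180 s (1 read/s) after pintool compound addition, following a 10-cycle baseline. Cells were inducible force-coupled HEK293 TREx D1, plated overnight at 30 C and loaded with no-wash calcium dye.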
# D1 potentiator: enhances dopamine response at the human D1 receptor; HEK293 TREx D1 cells, calcium flux, dopamine EC20 potentiation; potentiation, % at 10 µM; 360,000 tested, 0.036% active; AID 504651; in the data active means potentiation above about 30%; further: 0% is about no effect
# D3 antag: D3 dopamine receptor (human) antagonism; P35462; max response, negative = inhibition, %; D3R cells, DiscoveRx beta-arrestin luminescence, antagonist mode; hits give low values; 360,000 tested, 2.5% active; in the data active means max response below about -50%; inconclusive means no clear call, values can overlap the other calls; further: on the % scale 0 is the no-effect control and ±100 the full control effect
# Target sequence (P35462 whole entry, looked up): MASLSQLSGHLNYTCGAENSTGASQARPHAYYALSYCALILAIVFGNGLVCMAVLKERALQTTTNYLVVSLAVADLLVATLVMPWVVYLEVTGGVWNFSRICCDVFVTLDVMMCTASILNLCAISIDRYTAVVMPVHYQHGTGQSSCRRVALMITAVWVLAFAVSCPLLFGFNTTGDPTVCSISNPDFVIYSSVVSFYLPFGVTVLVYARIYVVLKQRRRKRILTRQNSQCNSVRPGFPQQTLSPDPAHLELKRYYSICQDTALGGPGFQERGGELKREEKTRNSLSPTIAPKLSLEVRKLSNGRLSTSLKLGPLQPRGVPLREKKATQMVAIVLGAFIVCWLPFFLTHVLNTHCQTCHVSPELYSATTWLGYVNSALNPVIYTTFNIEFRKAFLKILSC
#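 Cells expressing the human receptor were seeded at 1500 cells/well, incubated overnight at 37 degrees C in 5% CO2, then exposed to library compounds with dopamine controls for 90 minutes at 37 degrees C before luminescent detection.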
# D3 ag: D3 dopamine receptor (human) agonism; P35462; D3R DiscoveRx beta-arrestin cells, luminescence, 90 min; max activation, %; 410,000 tested, 0.58% active; AID 652048; in the data active means max activation above about 30%; further: 0% is about no effect
#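 Agonist-mode cell screen: cells plated at 1500/well and incubated overnight at 37 °C, then exposed to library compounds for 90 min at 37 °C. Detection reagent was added for 30–60 min at room temperature, and luminescence was read.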
# The depositor's hits bear a star; ? = inconclusive; · = no result given; ! = a repeat was not active. A selection: hits, their analogues and other compounds. The true share with any hit is near 6%.
SMILES,D1 antagonist,D1 agonist,D1 potentiator,D3 antag,D3 ag
CSc1cccc(CN2CCN(CCC(C)C)C(CCO)C2)c1 (configuration not stated),-5,1,1,-51*,-13
COc1ccc(C2C=C(c3ccc(F)cc3)Nc3nc(-c4ccc(Cl)cc4)nn32)cc1 (configuration not stated),9,38*,-4,·,3
CCOC(=O)c1ccc(NC(=O)CN(C)S(=O)(=O)c2ccc(Br)s2)cc1,-38*,10,-12,18,0
Cc1cc(/C=N/n2cnnc2)c(C)n1-c1ccc(Cl)cc1Cl,-35*,15,-5,-24,-14
O=C(NC(=S)NCCO)c1sc2ccccc2c1Cl,·,-2,1,?,-11
Cc1ccccc1Nc1n[nH]c(=S)s1,·,·,·,?,-4
COc1cccc(NC(=O)NC(=O)c2c(C)cc(Cl)nc2Cl)c1,-41*,2,-4,-7,-9
CCOC(=O)c1ccc(NC(=O)c2nn(C)c3c2COc2ccccc2-3)cc1,10,5,-1,·,1
COc1ccc(NC(=O)Cn2nnc(C(=O)Nc3ccccc3C)c2N)cc1,-64*,1,-6,-20,-5
Cc1ccc(-n2ncc(Br)c(Br)c2=O)cc1,·,1,7,-76*,-25
COc1ccc(C2CC(=O)Nc3c2c(=O)[nH]c2nc4ccccc4n32)cc1 (configuration not stated),-13,-1,-3,·,5
CC1CCCC(NC(=O)CSc2ccc(F)cc2)C1C (configuration not stated),-6,2,10,-7,0
COc1cccc(-c2c(C(=O)N/N=C(\C)c3cccnc3)nnn2-c2nonc2N)c1,-11,2,1,7,2
COc1ccc(CCNC(=O)Cn2c(=O)n(-c3ccc(F)cc3F)c(=O)c3sccc32)cc1OC,-36*,0,-6,95,19
CC(=O)c1c(C)cc(C)c(CSc2nc(C)cc(=O)[nH]2)c1C,-11,7,-3,452,69*
C=CCn1c(N)cc(=O)nc1SC(C)C(=O)Nc1ccc(C(=O)OCC)cc1 (configuration not stated),-35*,4,-3,5,-3
Cn1c(Oc2ccccc2)nc2c1c(=O)n(Cc1ccc(Cl)cc1Cl)c(=O)n2C,1,-1,0,·,-9
CCN1CCN(c2nc(Nc3cccc(C)c3)nc(N)c2[N+](=O)[O-])CC1,-3,1,-5,-65*,-46
O=C(Cc1nnc(-c2cc3ccccc3[nH]2)s1)Nc1cc(C(F)(F)F)ccc1Cl,-34*!,3,1,·,·
c1ccc(COc2cccc(-c3cc4nc(NCCOc5ccccc5)ccn4n3)c2)cc1,·,·,·,-21,-4
CCCCSc1nnc2n(-c3cccc(C)c3)c(=O)c3c4c(sc3n12)CCCC4,-25,2,-3,·,-10
Cc1ccc(C(=O)Nc2nnc(S(=O)(=O)N3CCOCC3)s2)cc1,-13,1,-6,-57*,-9
CCN(c1ccccc1)S(=O)(=O)c1ccc(N2CCN(c3ccc(OC)cc3)CC2)nc1,·,·,·,3,-1
CCOC(=O)c1c(NC(=O)c2ccc(S(=O)(=O)N(CC(C)C)CC(C)C)cc2)sc2c1CCN(C(=O)OCC)C2,-9,0,-2,·,-9
COc1cccc(-c2cc(C(=O)Nc3ccn(Cc4ccc(C)cc4)n3)no2)c1,35,23,-8,5,35*!
SMILES,D1 antagonist,D1 agonist,D1 potentiator,D3 antag,D3 ag
O=C(Nc1cccnc1)c1cc(-c2ccccc2O)on1,-24,5,-2,-19,-2
CCCCCCCCCCCCCCCC(=O)OC[C@@H](O)[C@H]1OC[C@H](O)[C@H]1O,·,·,·,·,-11
COc1ccc(Cn2c(C(=O)O)c(CNCc3ccco3)c3ccc(OC)cc32)cc1,-2,0,-2,·,2
O=C(NCC(c1cccs1)S(=O)(=O)c1cccs1)c1ccc(Cl)cc1 (configuration not stated),·,-3,0,·,0
CCCN(CC(=O)Nc1ccc(Cl)cc1Cl)C(=O)CC(NC(C)=O)c1ccccc1 (configuration not stated),-21,-1,-6,?,-40
Cc1cccc(C)c1N1C(=O)c2ccccc2NC(=O)C1C(=O)NCC(C)C (configuration not stated),·,·,·,27,7
O=[N+]([O-])c1ccc(S(=O)(=O)c2ccccc2)nc1,-40*,0,-14,-151*,-5
CCCCN1C(=O)/C(=C/C=C2\Oc3ccccc3N2CC)SC1=S,-30,393*,-6,9,-3
Cc1cc(Cl)c2oc(C(=O)N(C)Cc3cc(C)[nH]n3)c(C)c2c1,10,6,-6,-6,1
Cc1cccc(N(C)C(=O)CN(C)S(=O)(=O)c2ccc3[nH]c4c(c3c2)CCCC4)c1,-3,-2,3,·,-1
Nc1c(C(=O)Nc2ccccc2)nnn1Cc1ccc(F)cc1Cl,-31*,88*,2,·,-12
O=C(Nc1nnc(SCc2ccc(F)cc2)s1)c1ccc2c(c1)C(=O)N(c1ccccc1Cl)C2=O,·,1,-5,49,53*
CCOc1ccccc1NC(=O)N1CCc2c(sc3c2CCCC3)C1c1ccccc1 (configuration not stated),-14,-1,0,·,-11
Cc1cc(/C=C2/NC(=O)N(Cc3ccccc3F)C2=O)c(C)n1-c1ccccn1,-43*,2,-3,-5,-6
Cc1ccc(C2(C)NC(=O)N(CC(=O)c3ccc4c(c3)OCCO4)C2=O)cc1 (configuration not stated),-43*,9,-4,30,0
C/C(=N/NC(=O)Cc1cccn1C)c1ccccc1,-5,2,-8,12,4
O=C(c1cccc(S(=O)(=O)N2CCOCC2)c1)N(CCO)Cc1ccccc1,-33*,0,-7,7,0
Cc1cc(C)cc(CC(=O)N2CCC2(C)C(=O)NS(=O)(=O)c2cccc(OC(F)F)c2)c1 (configuration not stated),·,·,·,-4,7
O=C(NC(=S)Nc1ccc(S(=O)(=O)Nc2nccs2)cc1)c1ccc(Br)o1,-1,-3,1,?,-1
CC(Oc1cccc(Cl)c1)C(=O)Nc1nc(-c2ccccn2)cs1 (configuration not stated),-35*,5,-6,2,2
CCOc1ccc(C2CC(c3c(O)c4ccccc4oc3=O)=NN2c2ccccc2)cc1OC (configuration not stated),1,36*,0,-4,-4
Cc1cc(C)n2nc(SCC(=O)Nc3cc(Cl)ccc3C)nc2n1,6,-1,-2,·,8
COCCn1c(-c2ccc(OC)cc2)c(-c2ccc(OC)cc2)oc1=O,0,1,-6,19,-2
